Test results: PubChem BioAssay (NCATS)
Inconclusive results are not listed. Active and inactive are the calls of the source. Calls come from the whole dose curve; as a rule, active = well fitted cell-killing curve with a large enough effect; inconclusive = small, poorly fitted or top-dose-only effect; inactive = flat fitted curve, though single readings scatter.

test: Cell Viability - LYMP2-025 (AID 976); settings: LYMP2-025 lymphoblastoid cell viability; series mostly up to 92.2 µM; activity change, negative = cytotoxicity: at the top concentration;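 note: cells exposed to compound for 24 h at 37 °C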;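 for activity change, negative = cytotoxicity: plate controls were DMSO only for no effect and tetraoctylammonium bromide control for full effect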
Text: NIH Chemical Genomics Center [NCGC]
NIH Molecular Libraries Screening Centers Network [MLSCN]
National Institutes of Environmental Health Sciences [NIEHS]
National Toxicology Program [NTP]
We have developed a 1536-well cell-based assay for quantitative high throughput screening (qHTS) against a number of cell lines to determine in vitro cytotoxicity of small molecules. This particular assay uses a human lymphoblastoid cell line (LYMP2-025) purchased from Coriell Institute for Medical Research.
NCGC Assay Protocol Summary:
The CellTiter-Glo luminescent cell viability assay (Promega) is a homogeneous method to measure the number of viable cells in culture. The end point readout of this assay is based on quantitation of intracellular ATP, an indicator of metabolic activity, using the luciferase reaction. Luciferase catalyzes the oxidation of beetle Luciferin to oxyluciferin and light in the presence of ATP. The luminescent signal is proportional to amount of ATP present.
Using the CellTiter-Glo luminescent cell viability assay, the amount of cellular ATP was measured in the lymphoblastoid cell line with complete culture medium following compound treatment for 24 hours. The assay was performed in opaque white Kalypsys 1536-well plates. In the screen, tetraoctylammonium bromide was used as positive control. Library compounds were measured for their ability to cause acute toxicity in the cell line, as reflected by a decrease in intracellular ATP levels, in a concentration-dependent manner. […] AC50 values were determined from concentration-response data modeled with the standard Hill equation.
qHTS protocol for CellTiter Glo lymphoblastoid cellular assay
[Step] [Parameter] [Value] [Description]
1. Reagent; 5 uL; 2500 lymphoblastoid cells/well
2. Time; 5 hr; 37 C incubation
4. Controls; 23 nL; Tetraoctylammonium bromide 6.4pM to 92 uM
5. Time; 24 hr; 37 C incubation
6. Reagent; 5 uL; CellTiter Glo reagent
7. Time; 30 min; Room Temperature
8. Detection; Luminescence; Viewlux plate reader
Keywords: cell viability, cytotoxicity, lymphoblastoid cell line, luminescence, NTPHTS, NTPHTS_NCGC, NIEHS, DSSTox, MLSMR, MLSCN, NIH Roadmap, qHTS, NCGC
Potency is the fitted concentration of half-maximal effect.

| Structure (SMILES) | activity change, negative = cytotoxicity | Potency |
| --- | --- | --- |
| Cc1c(N)cccc1Cl | -3.36% (inactive) |  |
| Cc1ccc(N)cc1[N+](=O)[O-] | 0.781% (inactive) |  |
| CCCCC(CC)COCCCN (stereo not given) | -12.4% (inactive) |  |
| CCOc1ccc2nc(N)sc2c1 | -8.78% (inactive) |  |
| CCN(CC)c1ccc(N)cc1 | -22.1% (inactive) |  |
| CCc1ccc(C(c2ccc(CC)cc2)C(Cl)Cl)cc1 | -6.4% (inactive) |  |
| Cc1ccc(S(N)(=O)=O)cc1 | -4.96% (inactive) |  |
| C=C(C#N)C(=O)OCC | -7.97% (inactive) |  |
| C1CCCNCC1 | -1.83% (inactive) |  |
| CC(=O)c1ccc(Cl)c(Cl)c1Cl | -3.71% (inactive) |  |
| c1ccc2ncccc2c1 | 2.5% (inactive) |  |
| CC(C)S | -6.44% (inactive) |  |
| OCC(CO)(CBr)CBr | -0.639% (inactive) |  |
| COc1ccc(C)cc1N | 3.65% (inactive) |  |
| Oc1c(Cl)cc(Cl)c(Cl)c1Cl | -13.6% (inactive) |  |
| c1ccc(Nc2cccc3ccccc23)cc1 | -12.7% (inactive) |  |
| CCCCCCCC/C=C\CCCCCCCC(=O)N(CCO)CCO | -15.2% (inactive) |  |
| Cc1ccc2ccc3cccc4ccc1c2c34 | -11% (inactive) |  |
| O=C(O)c1ccc([N+](=O)[O-])cc1 | -3.51% (inactive) |  |
| Cc1ccc(O)c(N)c1 | -5.98% (inactive) |  |

| Structure (SMILES) | activity change, negative = cytotoxicity | Potency |
| --- | --- | --- |
| C=CC1CO1 (stereo not given) | -3.04% (inactive) |  |
| COc1cc(-c2ccc(N=C=O)c(OC)c2)ccc1N=C=O | -10.4% (inactive) |  |
| CCC(Cl)CC(Cl)C(Cl)C(Cl)C(Cl)C(C)Cl (stereo not given) | 0.758% (inactive) |  |
| N=C1C=CC(=C(c2ccc(N)cc2)c2ccc(N)cc2)C=C1 |  | 10 µM (active) |
| CCCCC(CC)COP(=O)(OCC(CC)CCCC)OCC(CC)CCCC (stereo not given) | -11.4% (inactive) |  |
| CCOC(=O)C1OC1c1ccccc1 (stereo not given) | -9.85% (inactive) |  |
| Oc1ccc(O)c2c(O)cccc12 | -28.7% (inactive) |  |
| NC(=O)Nc1nc2ccccc2[nH]1 | -0.526% (inactive) |  |
| CC(/C=C/C=C(C)/C=C/C(=O)O)=C\C=C\C=C(C)\C=C\C=C(C)\C=C\C(=O)O | -16.4% (inactive) |  |
| O=C(Cl)c1ccc([N+](=O)[O-])cc1 | -5.21% (inactive) |  |
| CC(=O)CC(=O)Nc1ccccc1 | -19.5% (inactive) |  |
| Nc1ccc(-c2ccc(N)c(O)c2)cc1O | -16.5% (inactive) |  |
| Nc1ccccc1O | -0.706% (inactive) |  |
| Nc1cc([N+](=O)[O-])ccc1O | -17.6% (inactive) |  |
| CN(C)c1ccc(Cc2ccc(N(C)C)cc2)cc1 | -12.1% (inactive) |  |
| CCCCOC(=O)COc1ccc(Cl)cc1Cl | -12% (inactive) |  |
| O=[N+]([O-])c1cc(N(CCO)CCO)ccc1NCCO | -26.8% (inactive) |  |
| O=C(O)/C=C/c1ccc(/C=C/C(=O)O)cc1 | -4.78% (inactive) |  |
| CCN(CC)c1ccc2c(C)cc(=O)oc2c1 | -9.56% (inactive) |  |
| CC(=O)Nc1cccc(C)c1 | -2.4% (inactive) |  |
